# Screens deposited in PubChem BioAssay by several laboratories.
# Rows were chosen to be rich in hits. Some 2.3% of all compounds tested hit in one or more screens of this group.
# GLD-1 RNA inh: GLD-1/TGE RNA complex disruptors, primary screen, biochemical, fluorescence polarization | inhibition, % at 5.96 µM | Female germline-specific tumor suppressor gld-1 (Caenorhabditis elegans), Q17339 | purified GLD-1 + fluorescein TGE RNA | 0.44% of 320,000 active;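 active means percent inhibition above a per-plate cutoff, the plate mean of test compounds plus 3 SD, cut at about 30% in these data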;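 further: 0% = DMSO wells with GLD-1 and probe and 100% = wells lacking GLD-1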
# Mcl-1 Bim block: inhibitors of Bim peptide binding to Mcl-1, primary screen, biochemical, bead-based flow cytometry, multiplex | Induced myeloid leukemia cell differentiation protein Mcl-1 (Homo sapiens), Q07820 | Bim peptide-Mcl-1 binding | inhibition, % at 10 µM | 0.1% of 190,000 active; in the data active means inhibition above about 40%;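 further: 0% = no compound tracer wells and 100% = peptide blocker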
# Mcl1 Bid PPI: Mcl-1/Bid binding inhibitors, primary screen, biochemical, TR-FRET, 1536-well; Induced myeloid leukemia cell differentiation protein Mcl-1 (Homo sapiens), Q07820; TR-FRET Mcl-1/Bid-Dy647 peptide binding; inhibition, % at 21.7 µM; 0.97% of 220,000 active; AID 1021, 2008;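 active means compounds that cut the binding signal by more than half at the single screening dose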;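 further: His-tagged Mcl-1 with europium anti-His antibody binding Bid BH3 peptide; 0% = Mcl-1 plus peptide wells and 100% = peptide-only wells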
# MCL1-BIM inh: inhibitors of MCL1 binding to BIM-BH3, primary screen, biochemical, fluorescence polarization; Induced myeloid leukemia cell differentiation protein Mcl-1 (Homo sapiens), Q07820; 0.68% of 320,000 active; GST-MCL1 / FITC-Bim-BH3 fluorescence polarization; inhibition, % at 10.9 µM;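 active means inhibition above the mean inhibition of all tested compounds plus 3 SD, set per campaign, cut at about 40% in these data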;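 further: 0% = DMSO wells and 100% = unlabeled Bim-BH3 peptide control; higher means more loss of mP so more displacement of Bim peptide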
# Mcl1-Noxa inh: Mcl-1/Noxa binding inhibitors, primary screen, biochemical, TR-FRET, 1536-well. Induced myeloid leukemia cell differentiation protein Mcl-1 (Homo sapiens), Q07820. TR-FRET Mcl-1/Noxa peptide binding, 2 h. inhibition, % at 21.7 µM. 1.5% of 220,000 active. AID 1022, 2008;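 active means compounds that cut the protein-peptide binding signal by more than 50% relative to plate controls in a single-dose test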;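 further: His-tagged Mcl-1 with rhodamine Noxa BH3 peptide and terbium anti-His antibody; 0% = Mcl-1 plus Noxa peptide wells and 100% = peptide-only wells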
# BCLXL inh: inhibitors of human Bcl-xL, primary screen, biochemical, fluorescence polarization, HTS; Bcl-2-like protein 1 (Homo sapiens), Q07817; GST-Bcl-xL / FITC-Bim BH3 peptide fluorescence polarization; inhibition, % at 10.9 µM; 0.7% of 320,000 active; AID 2129, 2009;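 active means inhibition above the mean of all tested compounds plus 3 SD, cutoff set per campaign, cut at about 30% in these data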;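 further: 0% = DMSO wells and 100% = unlabeled Bim-BH3 peptide competitor; inhibitors lower millipolarization by displacing the labeled peptide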
# Target sequence (Q07817 whole entry, looked up): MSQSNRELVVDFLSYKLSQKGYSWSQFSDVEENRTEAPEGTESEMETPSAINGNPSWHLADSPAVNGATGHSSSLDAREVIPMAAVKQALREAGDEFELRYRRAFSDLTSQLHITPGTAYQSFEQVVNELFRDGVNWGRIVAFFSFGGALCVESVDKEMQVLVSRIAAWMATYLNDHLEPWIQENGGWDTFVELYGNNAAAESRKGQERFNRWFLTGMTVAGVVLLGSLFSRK
# Active calls of the source: *; nt = no result shown.
SMILES,GLD-1 RNA inh,Mcl-1 Bim block,Mcl1 Bid PPI,MCL1-BIM inh,Mcl1-Noxa inh,BCLXL inh
CCCCCCCCCCCCCCCC[n+]1cccc2ccccc21,-0.3,0.0,91.1*,8.1,88.8*,13.1
COc1ccc(C=NCC2COc3ccccc3O2)cc1OC (stereo not drawn),0.6,-1.0,-9.6,0.1,16.6,4.3
c1ccc(CNc2c3ccccc3nc3ccccc23)cc1,-3.0,nt,nt,2.1,nt,3.2
CC(=O)Nc1ccc(NC(=O)COC(=O)c2c3c(nc4ccccc24)CCN(Cc2ccccc2)C3)cc1,-2.6,-3.0,-14.4,-1.4,2.1,7.9
CCOC(=O)C1=C(Cc2ccc(OC)cc2)C(=O)c2ccccc2C1=O,nt,0.0,0.5,nt,36.7,nt
COc1cccc(NC(=O)[C@H](NC(=O)[C@@H]2Cc3ccccc3CN2)c2ccccc2)c1,-4.8,nt,nt,-7.0,nt,3.2
Cc1cc(Br)ccc1SCC(=O)OCC(=O)NCc1ccco1,4.9,nt,-26.1,31.2,54.6*,6.4
O=C(Nc1cccc(N2CCCC2)c1)c1cccs1,5.8,0.0,-66.7,1.2,50.9*,-9.9
CC1=Nc2cccc3cccc(c23)N1,-0.1,-3.0,-20.9,25.2,92.9*,21.9
ClCC1=Nc2cccc3cccc(c23)N1,-0.8,nt,-75.0,19.3,58.0*,12.8
C=CCS/C(N)=N\N=C\c1c(O)ccc2ccccc12,0.3,nt,-19.5,3.4,15.7,1.8
O=C(NCCCN1CCCC1=O)NC1CCCCC1,-7.8,54.0*,-7.7,-0.2,12.2,1.4
CCN1/C(=N\N)c2cccc3cccc1c23,22.1,10.0,-5.9,32.8,6.7,52.1*
COc1ccc(N2CCN(S(=O)(=O)CCNC(=O)c3cc(=O)c4ccccc4o3)CC2)cc1,-1.6,nt,nt,1.6,nt,1.7
Cc1cc2ccccc2n1CCNC(=O)c1ccccc1,16.2,2.0,-19.2,26.1,5.7,24.5
COc1cc(/C=N/Nc2ccc(C(=O)O)cc2)cc(OC)c1OC,-2.0,nt,-107.3,-1.3,1.0,9.3
COc1cccc(N/C=C/c2onc(C)c2[N+](=O)[O-])c1,-5.6,0.0,19.4,-70.5,55.2*,-41.8
O=C(CN1C(=O)NC2(CCCCCCC2)C1=O)N1CCc2ccccc2C1,1.8,0.0,-3.8,-3.8,2.6,2.9
COc1ccc(OC)c(NC(=O)CCN2CCCC(C)C2)c1 (stereo not drawn),14.1,0.0,51.5*,1.7,32.2,-2.2
CN(C)S(=O)(=O)c1cc(S(=O)(=O)N(C)C)c(Cl)cc1N,-3.5,2.0,70.4*,2.8,28.2,0.8
CCc1ccc(S(=O)(=O)/N=C2\C=CC(=O)c3ccccc32)cc1,5.6,1.0,-12.4,18.7,86.6*,13.9
CCN(CC)C1=CC2=CC(=C(C#N)C#N)CCC2CC1 (stereo not drawn),-172.8,-6.0,-10.2,20.0,-57.2,51.8*
CN1c2ccccc2C(C)(C)C12C=Nc1c(ccc3ccccc13)O2 (stereo not drawn),8.9,0.0,-13.4,42.5*,12.8,33.9*
O=C(Cc1ccccc1F)NCC1(N2CCOCC2)CCCCC1,-7.8,nt,-10.6,3.7,59.8*,4.0
COCCN=c1scc(-c2ccccc2)n1/N=C/c1c[nH]c2ccccc12,4.1,-7.0,-35.6,-3.2,17.5,-0.1
C=CCn1c(SCC(=O)NCc2ccco2)nc2sc3c(c2c1=O)CCCC3,6.5,2.0,-3.8,1.0,5.3,-0.2
CC(COc1ccccc1)N(CCCl)Cc1ccccc1 (stereo not drawn),1.8,-1.0,54.8*,2.0,34.2,-3.7
Cc1nc2ccc(NC(=O)c3cc([N+](=O)[O-])cc([N+](=O)[O-])c3Cl)cc2s1,6.8,-13.0,21.8,10.0,96.3*,7.5
